PubChem BioAssay (NCI)
Values joined by “and” are separate entries in the source; they are usually repeats but may differ in a detail not shown here. Identical values can stand only once. The panel holds about 83,000 compounds, 20% with a hit somewhere; the sample as a whole holds those more often.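 A percent growth of 40 corresponds to 60% growth inhibition; 0 means no net growth; -100 means all cells died. Active threshold: below 10.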 Active and inactive are the calls of the source.

What was measured:
Assay in all cases: NCI-60 one-dose screen, 48 h (100 = growth as untreated, 0 = no growth, -100 = all killed)
SR leukemia = test system: SR leukemia
RPMI-8226 leukemia = test system: RPMI-8226 leukemia
OVCAR-8 ovarian = test system: OVCAR-8 ovarian
OVCAR-5 ovarian = test system: OVCAR-5 ovarian
OVCAR-4 ovarian = test system: OVCAR-4 ovarian
SK-OV-3 ovarian = test system: SK-OV-3 ovarian
IGROV1 ovarian = test system: IGROV1 ovarian
OVCAR-3 ovarian = test system: OVCAR-3 ovarian
HS 578T breast = test system: HS 578T breast
NCI/ADR-RES ovarian = test system: NCI/ADR-RES ovarian
T-47D breast = test system: T-47D breast
BT-549 breast = test system: BT-549 breast
MDA-MB-435 melanoma = test system: MDA-MB-435 melanoma
SW-620 colon = test system: SW-620 colon
MCF7 breast = test system: MCF7 breast
HCT-116 colon = test system: HCT-116 colon
HCC-2998 colon = test system: HCC-2998 colon
KM12 colon = settings: 10 µM

Measured: growth

COc1cccc2c1C(=O)c1c(O)c3c(c(O)c1C2=O)C[C@@](O)(C(=O)CO)C[C@@H]3OC1CC(N)C(O)C(C)O1 (stereo not given in full)
inactive: SR leukemia; 0.0025 µM 81.5% | RPMI-8226 leukemia; 0.0025 µM 101% | RPMI-8226 leukemia; 2.5 µM 62.7% | OVCAR-8 ovarian; 0.0025 µM 99.5% | OVCAR-8 ovarian; 1 µM 36.6% | OVCAR-8 ovarian; 2.5 µM 45% | OVCAR-5 ovarian; 0.0025 µM 102% | OVCAR-5 ovarian; 1 µM 84.4% | OVCAR-5 ovarian; 2.5 µM 120% | OVCAR-4 ovarian; 0.0025 µM 114% | OVCAR-4 ovarian; 1 µM 68% | OVCAR-4 ovarian; 2.5 µM 67.6% | OVCAR-4 ovarian; 10 µM 14.1% | SK-OV-3 ovarian; 0.0025 µM 95.6% | SK-OV-3 ovarian; 1 µM 28.4% | SK-OV-3 ovarian; 2.5 µM 43.4% | SK-OV-3 ovarian; 10 µM 13.8% | IGROV1 ovarian; 0.0025 µM 85.7% | IGROV1 ovarian; 1 µM 19.9% | IGROV1 ovarian; 2.5 µM 50% | OVCAR-3 ovarian; 0.0025 µM 105% | OVCAR-3 ovarian; 1 µM 81.8% | OVCAR-3 ovarian; 10 µM 10.2% | HS 578T breast; 0.0025 µM 97.9% | HS 578T breast; 1 µM 70.8% | HS 578T breast; 2.5 µM 50% | NCI/ADR-RES ovarian; 0.0025 µM 103% | NCI/ADR-RES ovarian; 1 µM 104% | NCI/ADR-RES ovarian; 2.5 µM 99% | T-47D breast; 0.0025 µM 90.7% | T-47D breast; 1 µM 13.2% | T-47D breast; 2.5 µM 39.5% | BT-549 breast; 0.0025 µM 81.9% | BT-549 breast; 2.5 µM 65.6% | MDA-MB-435 melanoma; 0.0025 µM 99% | MDA-MB-435 melanoma; 1 µM 50.1% | MDA-MB-435 melanoma; 2.5 µM 72.5% | SW-620 colon; 0.0025 µM 91.7% | MCF7 breast; 0.0025 µM 71.4% | MCF7 breast; 1 µM 18.7% | HCT-116 colon; 0.0025 µM 76.1% | HCT-116 colon; 2.5 µM 28.1% | HCC-2998 colon; 0.0025 µM 84.7% | HCC-2998 colon; 1 µM 59.8%
active: SR leukemia; 2.5 µM -29.1% | SR leukemia; 10 µM -0.536% | RPMI-8226 leukemia; 1 µM -15.7% | RPMI-8226 leukemia; 10 µM -17.4% | OVCAR-5 ovarian; 10 µM -59.3% | IGROV1 ovarian; 10 µM -7.77% | HS 578T breast; 10 µM -68.2% | NCI/ADR-RES ovarian; 10 µM 4.94% | T-47D breast; 10 µM -11.3% | BT-549 breast; 1 µM 5.17% | BT-549 breast; 10 µM -59.2% | MDA-MB-435 melanoma; 10 µM -83.9% | SW-620 colon; 1 µM -1.05% | SW-620 colon; 10 µM 1.93% | MCF7 breast; 2.5 µM 7.74% | MCF7 breast; 10 µM 3.37% | HCT-116 colon; 1 µM 8.95% | HCT-116 colon; 10 µM 2.8% | HCC-2998 colon; 2.5 µM -13.3% | HCC-2998 colon; 10 µM -54.4%

O=C(C(=Cc1ccccc1)C(=O)c1ccccc1)c1ccccc1
-2.63% (active) and 85.2% (inactive): RPMI-8226 leukemia; 10 µM
inactive: OVCAR-8 ovarian; 10 µM 47.8% and 87% | OVCAR-5 ovarian; 10 µM 91.7% and 84.7% | OVCAR-4 ovarian; 10 µM 73.6% and 84.7% | SK-OV-3 ovarian; 10 µM 99.5% and 106% | IGROV1 ovarian; 10 µM 75.1% and 117% | OVCAR-3 ovarian; 10 µM 66.3% and 85.7% | HS 578T breast; 10 µM 65.2% and 94.3% | NCI/ADR-RES ovarian; 10 µM 54.3% and 84.3% | T-47D breast; 10 µM 65.5% and 74.7% | BT-549 breast; 10 µM 66% and 103% | MDA-MB-435 melanoma; 10 µM 63.5% and 104% | SW-620 colon; 10 µM 44.3% and 84.4% | MCF7 breast; 10 µM 25.1% and 89.3% | HCT-116 colon; 10 µM 18.3% and 62.2% | HCC-2998 colon; 10 µM 92.4% and 129%
6.35% (active) and 108% (inactive): SR leukemia; 10 µM unless noted

Cc1cc(O)c(C(C)C)cc1Cl
inactive: SR leukemia; 10 µM unless noted 103% | RPMI-8226 leukemia; 10 µM 110% | OVCAR-8 ovarian; 10 µM 104% | OVCAR-5 ovarian; 10 µM 105% | OVCAR-4 ovarian; 10 µM 109% | SK-OV-3 ovarian; 10 µM 101% | IGROV1 ovarian; 10 µM 112% | OVCAR-3 ovarian; 10 µM 103% | HS 578T breast; 10 µM 99.5% | NCI/ADR-RES ovarian; 10 µM 112% | T-47D breast; 10 µM 98.8% | BT-549 breast; 10 µM 111% | MDA-MB-435 melanoma; 10 µM 99.2% | SW-620 colon; 10 µM 105% | MCF7 breast; 10 µM 104% | HCT-116 colon; 10 µM 98.9% | HCC-2998 colon; 10 µM 101% | KM12 colon 112%

O=C(Nc1ccc(C(=O)O)c(O)c1)c1ccccc1
inactive: SR leukemia; 10 µM unless noted 113% and 122% | RPMI-8226 leukemia; 10 µM 132% and 105% | OVCAR-8 ovarian; 10 µM 97.7% and 99.8% | OVCAR-5 ovarian; 10 µM 93.8% and 100% | OVCAR-4 ovarian; 10 µM 108% and 112% | SK-OV-3 ovarian; 10 µM 100% and 108% | IGROV1 ovarian; 10 µM 100% and 103% | OVCAR-3 ovarian; 10 µM 115% and 125% | HS 578T breast; 10 µM 130% and 119% | NCI/ADR-RES ovarian; 10 µM 84.2% and 100% | T-47D breast; 10 µM 101% and 104% | BT-549 breast; 10 µM 104% | MDA-MB-435 melanoma; 10 µM 99% and 99.1% | SW-620 colon; 10 µM 99% and 113% | MCF7 breast; 10 µM 102% and 95.6% | HCT-116 colon; 10 µM 107% and 101% | HCC-2998 colon; 10 µM 102% and 106% | KM12 colon 120%

Nc1ccc2cc3ccc(N)cc3nc2c1
121% (inactive) and 9.1% (active): KM12 colon
106% (inactive) and 7.41% (active): SR leukemia; 10 µM unless noted
77.5% (inactive) and 3.77% (active): RPMI-8226 leukemia; 10 µM
109% (inactive) and 3.02% (active): HCT-116 colon; 10 µM
88% (inactive) and -2.44% (active): OVCAR-8 ovarian; 10 µM
111% (inactive) and -21.7% (active): MCF7 breast; 10 µM
104% (inactive) and -5.13% (active): OVCAR-4 ovarian; 10 µM
inactive: OVCAR-5 ovarian; 10 µM 84.9% and 26.6% | SK-OV-3 ovarian; 10 µM 78.5% and 12.8% | IGROV1 ovarian; 10 µM 111% and 19.1% | OVCAR-3 ovarian; 10 µM 122% and 11.3% | HS 578T breast; 10 µM 123% and 23.6% | NCI/ADR-RES ovarian; 10 µM 89.1% and 12.6% | BT-549 breast; 10 µM 95.9% and 69.1% | MDA-MB-435 melanoma; 10 µM 103% and 23.4% | SW-620 colon; 10 µM 103% and 10.5% | HCC-2998 colon; 10 µM 110% and 16.7%
102% (inactive) and 2.81% (active): T-47D breast; 10 µM
